Test results taken from PubChem BioAssay AID463173 (ICCB-Longwood Screening Facility, Harvard Medical School, 2010).
Hit rate of the full screen: of about 52,000 compounds, about 4,300 (8.3%) were called active. The full list was thinned out, with actives kept by preference. Unmarked numbers belong to inactive results. No stated cut-off is given here; in the data, active means survival mostly below about 52% (no sharp cut-off); inactive means mostly above about 56%.

System: DeltatarO mutant
Assay: S. aureus survival, RN4220 and DeltatarO strains – OD600, teichoic acid synthesis inhibitors, primary screen (AID 463173)
Conditions: S. aureus RN4220 wild type/DeltatarO growth, OD600, 18 h, stronger effect = lower value, screened at 18.75 µg/mL (by protocol)

Compared with `Cc1c(NC(=O)Nc2ccccc2C(F)(F)F)c(=O)n(-c2ccccc2)n1C`, `COCC(=O)Nc1c(C(=O)Nc2ccc(C)cc2)oc2ccccc12` is lower in survival: 92% for the first, 86% for the second.

Compared with `CCOc1ccc(NC(=O)Cn2c(=O)n(Cc3nc(-c4ccccc4)no3)c(=O)c3cc4c(cc32)OCO4)cc1`, `O=[N+]([O-])c1cc(-c2nc(-c3ccccc3)no2)ccc1NCCc1ccccc1` is lower in survival: 89% for the first, 58% for the second.

Compared with `CCOCCc1nn2c(=O)cc(COC(=O)C3CCCCC3)nc2s1`, `CCN(CC)CCNC(=O)c1cn(CC)c2ccc(S(=O)(=O)N(C)C3CCCCC3)cc2c1=O` is higher in survival: 88% for the first, 107% for the second.

First: COc1cccc(OC(=O)N2CCOCC2)c1
Second: Cc1ccc(OC(=O)c2ccco2)cc1C
The survival of the first is higher: 103% for the first, 61% for the second.

First: COc1ccc(S(=O)(=O)c2cnc3ccc(Cl)cc3c2N2CCCCC2C)cc1 (centres undefined)
Second: CC1CCCCN1c1c(S(=O)(=O)c2ccc(Cl)cc2)cnc2ccccc12 (centres undefined)
The survival of the first is higher: 134% for the first, 102% for the second.

Going from `O=S1(=O)CCC(N2C(=S)SC3CS(=O)(=O)CC32)C1` (centres undefined) to `Cc1ccc(CN2CCN(C3CCN(S(=O)(=O)N(C)C)CC3)C(=O)C2=O)cc1`, the survival falls from 96% to 82%.

Compared with `O=C(Cn1c(=O)ccc2cc(S(=O)(=O)N3CCCC3)ccc21)NCc1ccc(Cl)cc1`, `CCOc1ccc(CNC(=O)C2CCCN(S(=O)(=O)c3ccc4c(c3)CCCC(=O)N4)C2)cc1` (centres undefined) is lower in survival: 102% for the first, 75% for the second.

Compared with `CCc1ccc(-c2cc(C)no2)cc1S(=O)(=O)Nc1ccc(Cl)cc1`, `CCc1ccc(-c2cc(C)no2)cc1S(=O)(=O)Nc1ccc(C)cn1` is lower in survival: 68% for the first, 55% for the second.

Going from `CCC1CCCCN1CCCNC(=O)c1c(O)nc2cc(C)ccn2c1=O` (centres undefined) to `Cc1oc2ncn(CC(C)C)c(=O)c2c1C(=O)NCCCN1CCCCC1`, the survival rises from 80% to 101%.

First: COc1cc(-c2noc(-c3ccc(NCc4ccccc4)c([N+](=O)[O-])c3)n2)cc(OC)c1OC
Second: COc1cc(-c2noc(-c3ccc(NCCc4ccccc4)c([N+](=O)[O-])c3)n2)cc(OC)c1OC
The survival of the first is higher: 79% for the first, 66% for the second.

Going from `COc1ccc(-c2noc(-c3ccc(NCC4CCCO4)c([N+](=O)[O-])c3)n2)cc1OC` (centres undefined) to `Cc1ccc(-c2noc(-c3ccc(NCC4CCCO4)c([N+](=O)[O-])c3)n2)cc1` (centres undefined), the survival rises from 54% to 74%.

Going from `COc1ccc(-c2noc(-c3ccc(NCCc4ccccc4)c([N+](=O)[O-])c3)n2)cc1OC` to `COc1ccccc1-c1noc(-c2ccc(NCc3cccnc3)c([N+](=O)[O-])c2)n1`, the survival falls from 57% to 47%.

First: COc1ccc(-c2noc(-c3ccc(NCc4cccnc4)c([N+](=O)[O-])c3)n2)cc1
Second: COc1ccc(-c2cn3c(n2)sc2cc(C(=O)Nc4ccc(F)cc4Cl)ccc23)cc1
The survival of the first is lower: 56% for the first, 61% for the second.

First: Cc1ccc(N)cc1N(C)C
Second: Cc1cccc(OCc2nc(CC(=O)Nc3ccc(C)c(C)c3)cs2)c1
The survival of the first is lower: 78% for the first, 85% for the second.

First: C=CCn1c(C(NC(=O)c2ccc(Cl)cc2Cl)C(C)C)n[nH]c1=S (centres undefined)
Second: Cc1ccnc(NC(=O)c2c(C)oc3ncn(CC(C)C)c(=O)c23)c1
The survival of the first is lower: 81% for the first, 92% for the second.

Compared with `COc1cc(NC(=O)C2CCN(S(=O)(=O)c3c(C)noc3/C=C/c3c(C)cc(C)cc3C)CC2)cc(OC)c1`, `Cc1cc(C)cc(NC(=O)Cc2csc(COc3cccc(C)c3)n2)c1` is higher in survival: 78% for the first, 90% for the second.

Going from `Cc1cccc(CCNC(=O)C2CCC(CNS(=O)(=O)c3ccccc3)CC2)c1` (centres undefined) to `Cc1cccc(NC(=O)Cc2csc(COc3cccc(C)c3)n2)c1`, the survival falls from 77% to 74%.

Compared with `Clc1ccc(Nc2c(-c3ccccc3Cl)nc3ccc(Cl)cn23)cc1`, `Cc1ccc(Cl)cc1NC(=O)NCc1cccn1Cc1ccc(F)cc1` is higher in survival: 45% for the first, 104% for the second.

Compared with `CCOc1ccc(CCNC(=O)c2c(C)oc3ncn(C)c(=O)c23)cc1`, `CCNC(=O)c1c(C)oc2ncn(C)c(=O)c12` is higher in survival: 84% for the first, 91% for the second.

First: CCN(CC)CCCNC(=O)c1c(C)oc2ncn(CC(C)C)c(=O)c12
Second: Cc1cccc(NC(=O)c2c(C)oc3ncn(CC(C)C)c(=O)c23)n1
The survival of the first is lower: 70% for the first, 72% for the second.

Going from `Cc1cc(S(=O)(=O)N2CCN(Cc3noc(CCC(=O)N4CCCCC4)n3)CC2)ccc1F` to `CCC(=O)N1CCc2cc(Br)cc(S(=O)(=O)N3CCN(c4ccccc4)CC3)c21`, the survival falls from 89% to 73%.

Compared with `CN1c2ccc(Cl)cc2-c2nc(SCC(=O)NCc3ccc(F)cc3)ncc2S1(=O)=O`, `Cc1nc(CC(=O)Nc2ccc(C(N)=O)cc2)cs1` is lower in survival: 117% for the first, 49% for the second.

Going from `O=C(c1cc2ccc3cccnc3c2[nH]1)N1CCCCC1` to `COc1ccc(NC(=O)Cc2csc(C)n2)cc1`, the survival falls from 69% to 47%.

With `CCCOC(=O)c1ccc(NC(=O)Cc2csc(C)n2)cc1` the survival was 105%.

In the case of `Cc1ccc2ncc(S(=O)(=O)c3ccccc3)c(N3CCCCC3C)c2c1` (centres undefined), the survival was 7% (active).
`CCc1ccc(-c2cc(C)no2)cc1S(=O)(=O)Nc1ccc(Cl)cn1` was tested, and the survival was 17% (active).
In the case of `COc1ccccc1-c1noc(-c2ccc(NCCc3ccccc3)c([N+](=O)[O-])c2)n1`, the survival was 37% (active).
For `COc1ccc(-c2noc(-c3ccc(NCCc4ccccc4)c([N+](=O)[O-])c3)n2)cc1`, the survival was 42% (active).
`COc1ccc(-c2noc(-c3ccc(NCC4CCCO4)c([N+](=O)[O-])c3)n2)cc1` (centres undefined) was tested, and the survival was 42% (active).
With `COc1ccccc1-c1noc(-c2ccc(NCc3ccccc3)c([N+](=O)[O-])c2)n1` the survival was 35% (active).
In the case of `CCCCNC(=O)c1c(C)oc2ncn(CC(C)C)c(=O)c12`, the survival was 6% (active).
For `Cc1oc2ncn(CC(C)C)c(=O)c2c1C(=O)Nc1cccc(C(F)(F)F)c1`, the survival was -1% (active).
For `CSc1ccc(CCNC(=O)c2c(C)oc3ncn(C)c(=O)c23)cc1`, the survival was -2% (active).
For `Cc1cc(C)cc(NC(=O)Cc2csc(C)n2)c1`, the survival was 39% (active).
With `Cc1nc(CC(=O)Nc2ccc(C)c(C)c2)cs1` the survival was 40% (active).
For `Cc1nc(CC(=O)Nc2ccc(N(C)C)cc2)cs1`, the survival was 45% (active).
